Assay results as given in PubChem BioAssay (NCI).
This is part of a sample that, as a whole, favours compounds with a hit. Of some 83,000 tested, about 20% had one in any assay.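 How to read the values: 0–100, growth inhibition (40 = 60% inhibited); 0, no net growth; -100 to 0, cell death (-40 = 40% of starting cells died; -100 = all dead).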 Unmarked numbers belong to inactive results. Calls of active or inactive are those of the source. Rule for the calls: active = growth percent below 10; inactive = the rest.

What was measured:
Experiment in all cases: NCI-60 one-dose screen, 48 h (100 = growth as untreated, 0 = no growth, -100 = all killed)
Conditions in all cases: 10 µM unless noted
[1] = system: SR leukemia
[2] = system: RPMI-8226 leukemia
[3] = system: OVCAR-8 ovarian
[4] = system: OVCAR-5 ovarian
[5] = system: OVCAR-4 ovarian
[6] = system: SK-OV-3 ovarian
[7] = system: IGROV1 ovarian
[8] = system: OVCAR-3 ovarian
[9] = system: HS 578T breast
[10] = system: NCI/ADR-RES ovarian
[11] = system: T-47D breast
[12] = system: BT-549 breast
[13] = system: MDA-MB-435 melanoma
[14] = system: SW-620 colon
[15] = system: MCF7 breast
[16] = system: HCT-116 colon
[17] = system: HCC-2998 colon
[18] = system: KM12 colon

Row | SMILES | growth [1] [%] | growth [2] | growth [3] [%] | growth [4] [%] | growth [5] [%] | growth [6] [%] | growth [7] [%] | growth [8] [%] | growth [9] [%] | growth [10] [%] | growth [11] [%] | growth [12] [%] | growth [13] | growth [14] [%] | growth [15] [%] | growth [16] | growth [17] [%] | growth [18] [%]
1 | COc1cc2c(cc1OC)CC[N+](CCC[N+](C)(C)C)=C2 | 89.8 | 103% | 110 | 91.5 | 99 | 92.9 | 99.6 | 108 | 111 | 102 | 103 | 92.8 | 103% | 113 | 95.1 | 95.2% | 89.5 | 103
2 | O=[N+]([O-])c1ccc(N/N=C\c2cc(Cl)ccc2O)nc1 | 10.6 | 40.8% | 32.9 | 88.8 | 36.1 | 46.6 | 30.4 | 48.5 | 64.2 | 17.4 | 25.4 | 42.4 | 48.7% | 32.4 | 16 | 16.7% | 42 | 29
3 | [2H]C([2H])([2H])Oc1c(F)cccc1/C=C/C(=O)/C=C(O)/C=C/c1cccc(F)c1OC([2H])([2H])[2H] | 94.8 | 99.2% | 87 | 104 | 89.1 | 117 | 101 | 108 | 112 | 92.4 | 83.8 | 97.6 | 94.9% | 109 | 74.5 | 84.1% | 112 | 102
4 | O=C(/C=C/c1ccc([N+](=O)[O-])cc1)c1cccc(Nc2nc(Nc3ccccc3)nc(Nc3ccccc3)n2)c1 | 55.8 | -60.2% (active) | 70.5 | 74.7 | 79.8 | 81 | 52 | 72.6 | 70.2 | 67.9 | 47.1 | 87.7 | 91.7% | 67.6 | 15.6 | -11.9% (active) | 46.1 | 81.1
5 | CCCCCN(CCCCC)CC(O)c1c(Cl)ccc2ccccc12 (configuration not stated) | 32.9 | 66.2% | 87.5 | 65.8 | 79.5 | 93.6 | 63 | 90.7 | 80 | 77.8 | 69 | 105 | 84.2% | 46.1 | 72.2 | 37.2% | 70.8 | 75.9
6 | CC(=O)O[C@H]1C[C@@]2(C)[C@@H](C[C@@H](O)[C@H]3[C@@]4(C)CC[C@H](N5CCCC5)[C@@H](C)[C@@H]4CC[C@@]32C)/C1=C(\CCC=C(C)C)C(=O)O | 24 | 88.1% | 102 | 102 | 101 | 100 | 105 | 101 | 95.3 | 95.1 | 103 | 101 | 99.7% | 96.2 | 90.7 | 99.9% | 104 | 102
7 | COC(=O)[C@H]1Cc2c([nH]c3ccccc23)[C@H](c2ccc3c(c2)OCO3)N1 | 103 | 97.5% | 103 | 100 | 94 | 102 | 90.6 | 99.7 | 102 | 99.8 | 91.8 | 99.5 | 101% | 102 | 93.3 | 97.6% | 97.6 | 99.3
8 | O=C(O)/C=C\C(=O)Nc1ccc2c(c1)Cc1cc(F)ccc1-2 | 106 | 97.6% | 105 | 107 | 100 | 94.2 | 95.5 | 106 | 126 | 102 | 84.6 | 111 | 102% | 110 | 93.3 | 92.1% | 97.6 | 101
9 | COc1cc(/C=C2\C(=O)N(CCOc3cc(O)c4c(=O)cc(-c5ccccc5)oc4c3)c3ccccc32)cc(OC)c1O | 39 | 84.1% | 69.9 | 103 | 82.3 | 92.2 | 74.4 | 55 | 45.5 | 47.5 | 65.4 | 51 | -40.2% (active) | 22.2 | 31 | 28.2% | 80 | 51.2
